In the antibiotic and cytotoxicity screens of Wong et al. (2023) one finds cytotoxicity call data, which are given here for 63 compounds.

Among all 39,000 compounds or so, about 3,300 (8.5%) were called active. This is one part of a sample in which actives are shown more often than they occur.

The subject of this assay is HepG2. As to the kind of experiment: cytotoxicity call (relative viability < 0.9). Particulars: 10 µM.
For `C[C@H]1CN([C@@H](C)CO)C(=O)c2cccc(NC(=O)Nc3ccc(C(F)(F)F)cc3)c2O[C@H]1CN(C)C(=O)Nc1ccc(F)cc1`, the cytotoxicity call is “active”.

As for `C[C@@H]1CN([C@@H](C)CO)C(=O)c2cc(C#CC3CCCC3)cnc2O[C@H]1CN(C)S(=O)(=O)c1cccc(F)c1`, the cytotoxicity call was “active”.

As for `Cc1cccc(CO)n1`, the cytotoxicity call was “inactive”.

With `C[C@H](CO)N1C[C@H](C)[C@H](CN(C)S(C)(=O)=O)Oc2c(cccc2N(C)C)C1=O`, the cytotoxicity call is “inactive”.

In the case of `COc1ccc(NC(=O)O[C@H]2[C@@H]3OC(=O)[C@@H](Cc4ccc5ccccc5c4)C/C=C/C[C@H](Cc4ccc5ccccc5c4)C(=O)O[C@H]3[C@@H](OC)O[C@@H]2CO)cc1`, the cytotoxicity call was “active”.

For the compound `COCC#Cc1ccc2c(c1)O[C@H](CN(C)S(=O)(=O)c1ccc(OC)cc1)[C@H](C)CN([C@H](C)CO)S2(=O)=O`, the cytotoxicity call was “inactive”.

With `C[C@H]1CN([C@@H](C)CO)C(=O)c2cc(NC(=O)Nc3ccc(C(F)(F)F)cc3)ccc2O[C@@H]1CN(C)Cc1ccc(C(=O)Nc2ccccc2N)cc1`, the cytotoxicity call was “inactive”.

With `C[C@@H]1CN([C@H](C)CO)C(=O)c2cc(NC(=O)C3CCCCC3)ccc2O[C@H]1CN(C)Cc1ccc(Oc2ccccc2)cc1`, the cytotoxicity call was “inactive”.

As to `C[C@@H]1CN([C@H](C)CO)C(=O)c2cc(NC(=O)Nc3ccc(C(F)(F)F)cc3)ccc2O[C@@H]1CN(C)Cc1ccccc1`, the cytotoxicity call was “active”.

For the compound `C[C@@H]1CN([C@@H](C)CO)C(=O)c2cc(NC(=O)Nc3cccc4ccccc34)ccc2O[C@H]1CN(C)C(=O)Nc1ccc(F)cc1`, the cytotoxicity call was “inactive”.

As to `C[C@@H]1CCCCO[C@H](CN(C)C(=O)Nc2ccc(C(F)(F)F)cc2)[C@H](C)CN([C@H](C)CO)C(=O)c2cc(NS(=O)(=O)c3ccc(F)cc3)ccc2O1`, the cytotoxicity call is “active”.

As for `CC(C)NC(=O)N(C)C[C@H]1Oc2ccc(NC(=O)Cn3cnnn3)cc2C(=O)N([C@@H](C)CO)C[C@H]1C`, the cytotoxicity call is “inactive”.

In the case of `Cc1cn(CCN2CCN(c3ccccc3-c3cc(C#N)cc(C(=O)NCCCN4CCCC4)c3)CC2)c2ccccc12`, the cytotoxicity call was “active”.

Consider `C[C@H](CO)N1C[C@H](C)[C@H](CN(C)Cc2ccc(C(F)(F)F)cc2)Oc2ccc(NC(=O)CCC(F)(F)F)cc2C1=O`, for which the cytotoxicity call was “inactive”.

`C[C@H]1CCCCO[C@@H](CN(C)C(=O)Nc2ccc(C(F)(F)F)cc2)[C@@H](C)CN([C@@H](C)CO)C(=O)c2cc(NC(=O)Nc3ccc(C(F)(F)F)cc3)ccc2O1`: the cytotoxicity call is “inactive”.

Turning to `C[C@H](CO)N1C[C@H](C)[C@H](CN(C)Cc2ccc(-c3ccccc3)cc2)Oc2ccc(NC(=O)CCC(F)(F)F)cc2CC1=O`, the cytotoxicity call is “inactive”.

Turning to `C[C@H](CO)N1C[C@H](C)[C@H](CN(C)C(=O)Nc2ccccc2)Oc2ccc(NC(=O)CCCN(C)C)cc2C1=O`, the cytotoxicity call is “inactive”.

`C[C@@H]1CCCCO[C@H](CN(C)Cc2ccccc2)[C@@H](C)CN([C@H](C)CO)C(=O)c2cc(NC(=O)c3ccncc3)ccc2O1`: the cytotoxicity call is “inactive”.

In the case of `NC(=O)C1CCN(C(=O)c2ccco2)CC1`, the cytotoxicity call is “inactive”.

As for `C[C@@H]1CN([C@@H](C)CO)C(=O)c2cc(NC(=O)Nc3ccc(C(F)(F)F)cc3)ccc2O[C@@H]1CN(C)S(C)(=O)=O`, the cytotoxicity call was “inactive”.

With `C[C@@H]1CCCCO[C@@H](CN(C)Cc2ccc(C(F)(F)F)cc2)[C@H](C)CN([C@H](C)CO)C(=O)c2cc(NS(=O)(=O)c3ccc(Cl)cc3)ccc2O1`, the cytotoxicity call is “active”.

Take `O=C(C[C@H]1CC[C@H]2[C@@H](COC[C@H](O)CN2Cc2cc(F)ccc2F)O1)N[C@@H]1CCN(Cc2ccccc2)C1`: the cytotoxicity call was “inactive”.

Regarding `C[C@H]1CN([C@@H](C)CO)C(=O)c2cc(NC(=O)Nc3cccc4ccccc34)ccc2O[C@H]1CN(C)Cc1ccc(C(F)(F)F)cc1`, the cytotoxicity call was “inactive”.

On to `CC(=O)[C@@H](OC(=O)CS(C)(=O)=O)C(=O)NCc1ccccc1`, for which the cytotoxicity call is “inactive”.

Turning to `C=C/C=C/C[C@@H](C)[C@@H](O)[C@H]1C(=O)N[C@@H](CC)C(=O)N(C)CC(=O)N(C)[C@@H](CC(C)C)C(=O)N[C@@H](C(C)C)C(=O)N(C)[C@@H](CC(C)C)C(=O)N[C@@H](C)C(=O)N[C@H](C)C(=O)N(C)[C@@H](CC(C)C)C(=O)N(C)[C@@H](CC(C)C)C(=O)N(C)[C@@H](C(C)C)C(=O)N1C`, the cytotoxicity call was “inactive”.

On to `Cc1ccc(S(=O)(=O)Nc2ccc3c(c2)C(=O)N([C@@H](C)CO)C[C@H](C)[C@@H](CN(C)Cc2ccc(-c4ccccc4)cc2)O3)cc1`, for which the cytotoxicity call was “inactive”.

Consider `NC(=O)c1ncn([C@H]2O[C@@H](COP(=O)(O)O)[C@@H](O)[C@@H]2O)c1N`, for which the cytotoxicity call is “inactive”.

As to `C=CCC[C@@H](Cc1ccc(F)cc1)C(=O)OC[C@H]1CCCN1C(=O)[C@H](CC=C)CC(=O)N(CCO)Cc1ccccc1`, the cytotoxicity call is “inactive”.

With `CC(C)=CCC/C(C)=C/CC/C(C)=C/CC/C(C)=C/CO`, the cytotoxicity call is “inactive”.

Regarding `COc1ccc(S(=O)(=O)N(C)C[C@@H]2OCCCC[C@H](C)Oc3ccc(NS(=O)(=O)c4ccc(Cl)cc4)cc3C(=O)N([C@H](C)CO)C[C@@H]2C)cc1`, the cytotoxicity call was “active”.

Take `Cc1ccc(S(=O)(=O)N(C)C[C@H]2Oc3ccc(NC(=O)Nc4ccc(C(F)(F)F)cc4)cc3CC(=O)N([C@@H](C)CO)C[C@H]2C)cc1`: the cytotoxicity call was “active”.

For `COC(=O)CC1C2(C)CC34OC5(C)OC6(C7C(=C(O)C(C)C)C(=O)OC(c8ccoc8)C7(C)C(OC(C)=O)C(OC(C)=O)C6(O5)C13C)C(OC(C)=O)C4(O)C2OC(=O)C(C)C` (stereo not drawn), the cytotoxicity call is “inactive”.

With `COc1ccc(NC(=O)Nc2cccc3c2O[C@@H](CN(C)Cc2ccc(Cl)c(Cl)c2)[C@@H](C)CN([C@H](C)CO)C3=O)cc1`, the cytotoxicity call is “active”.

For `COc1ccc2c3c(n(c2c1)C)[C@@H](CO)N(C[C@]13CN(C1)C(=O)c1ccncc1)C(=O)C1CCCCC1`, the cytotoxicity call is “inactive”.

For the compound `Cc1noc(C)c1S(=O)(=O)Nc1ccc2c(c1)C(=O)N([C@H](C)CO)C[C@H](C)[C@@H](CN(C)C(=O)Nc1cccc3ccccc13)OCCCC[C@@H](C)O2`, the cytotoxicity call is “inactive”.

In the case of `O=C(C[C@H]1CC[C@H](NC(=O)CN2CCOCC2)[C@@H](CO)O1)NCCc1ccncc1`, the cytotoxicity call was “inactive”.

As for `CNC(=O)C[C@@H]1CC[C@H]2[C@@H](COc3ccc(NC(=O)c4ccc(C(F)(F)F)cc4)cc3C(=O)N2C)O1`, the cytotoxicity call was “inactive”.

In the case of `O=C(C[C@@H]1C[C@H]2c3cc(NC(=O)Cc4ccncc4)ccc3O[C@H]2[C@H](CO)O1)NCc1ccc2c(c1)OCO2`, the cytotoxicity call was “inactive”.

Turning to `O=C(C[C@H]1CC[C@@H]2[C@H](COC[C@H](O)CN2C(=O)C2CC2)O1)NCc1ccncc1`, the cytotoxicity call is “inactive”.

For the compound `Clc1ccc2nc(Cl)cc(-c3ccccc3)c2c1`, the cytotoxicity call was “inactive”.

On to `CC1(C)C=Cc2cc3ccc(=O)oc3cc2O1`, for which the cytotoxicity call was “inactive”.

Consider `COc1nc2ccc(Br)cc2cc1[C@@H](c1ccccc1)[C@@](O)(CCN(C)C)c1cccc2ccccc12`, for which the cytotoxicity call is “inactive”.

On to `O=C(NCC1(c2nc(-c3ccccc3)cs2)CCOCC1)c1cccc(-c2noc(C(F)(F)F)n2)c1`, for which the cytotoxicity call is “inactive”.

Turning to `COc1cccc(-c2ccc3c(c2)O[C@H](CN(C)Cc2cncnc2)[C@H](C)CN([C@@H](C)CO)S3(=O)=O)c1`, the cytotoxicity call is “inactive”.

For the compound `C[C@@H]1CCCCO[C@H](CN(C)CC2CCCCC2)[C@@H](C)CN([C@H](C)CO)C(=O)c2cc(NC(=O)Nc3ccc(C(F)(F)F)cc3)ccc2O1`, the cytotoxicity call was “active”.

As to `O=C1OCCN/C1=C/C(=O)c1ccccc1`, the cytotoxicity call is “active”.

Take `Cc1noc(C)c1NC(=O)N(C)C[C@H]1OCCCC[C@H](C)Oc2ccc(NC(=O)CCC(F)(F)F)cc2C(=O)N([C@H](C)CO)C[C@@H]1C`: the cytotoxicity call was “inactive”.

Consider `COc1ccc2c3c(n(c2c1)C)[C@H](CO)N(C[C@]13CN(C1)S(=O)(=O)C)C(=O)CN(C)C`, for which the cytotoxicity call was “inactive”.

Consider `O=C(c1cn(Cc2cncn2Cc2ccc(Br)cc2)cc1-c1cccc2ccccc12)N1CCOCC1`, for which the cytotoxicity call is “active”.

With `Cc1ccc(S(=O)(=O)N2C[C@H](O)COC[C@@H]3O[C@H](CC(=O)NCCCN(C)C)CC[C@H]32)cc1`, the cytotoxicity call is “inactive”.

As to `O=C(Nc1nccs1)[C@@H]1[C@@H](CO)[C@@H]2Cn3c(cccc3=O)[C@H]1N2C(=O)C1CC1`, the cytotoxicity call is “inactive”.

Take `O=C(CN1CCOCC1)N[C@@H]1CC[C@@H](CCn2cc(C3CCCC3)nn2)O[C@H]1CO`: the cytotoxicity call is “inactive”.

Turning to `C[C@H](CO)N1C[C@H](C)[C@@H](CN(C)S(=O)(=O)c2ccc(Cl)cc2)OCCCC[C@H](C)Oc2ccc(NC(=O)Cc3ccccc3)cc2C1=O`, the cytotoxicity call was “active”.

As to `Cc1ccc(S(=O)(=O)N(C)C[C@H]2Oc3ccc(NS(=O)(=O)c4cccs4)cc3CC(=O)N([C@H](C)CO)C[C@H]2C)cc1`, the cytotoxicity call is “inactive”.

As to `C[C@H]1CN([C@@H](C)CO)C(=O)c2cc(C#Cc3ccncc3)cnc2O[C@H]1CN(C)S(=O)(=O)c1ccccc1F`, the cytotoxicity call is “active”.

Consider `C[C@@H]1CN([C@@H](C)CO)C(=O)Cc2cc(NC(=O)Nc3ccc(F)cc3)ccc2O[C@@H]1CN(C)Cc1ccc(Cl)c(Cl)c1`, for which the cytotoxicity call is “active”.

Take `NC1(C(=O)Nc2ccc3nc(-c4ccc(F)cc4)oc3c2)CC1`: the cytotoxicity call was “inactive”.

In the case of `C[C@@H]1CN([C@H](C)CO)S(=O)(=O)c2ccc(C3=CCCCC3)cc2O[C@@H]1CN(C)C(=O)C1CCOCC1`, the cytotoxicity call is “inactive”.

On to `C[C@@H]1CN([C@H](C)CO)C(=O)c2cc(NC(=O)C3CCCCC3)ccc2O[C@@H](C)CCCCO[C@H]1CN(C)Cc1ccc(C(F)(F)F)cc1`, for which the cytotoxicity call was “inactive”.

Turning to `C[C@@H]1CN([C@@H](C)CO)C(=O)c2cc(NC(=O)CCC(F)(F)F)ccc2O[C@@H](C)CCCCO[C@@H]1CN(C)CC1CCCCC1`, the cytotoxicity call is “inactive”.

Take `COc1ccc([Si](C)(C)[C@H]2[C@H](CC(=O)N3Cc4ccccc4C[C@H]3CO)O[C@@]3(C(=O)N(C)c4c(Br)cc(C)cc43)[C@@H]2C)cc1`: the cytotoxicity call is “inactive”.

Turning to `C[C@@H]1CCCCO[C@H](CN(C)C(=O)C2CCCCC2)[C@H](C)CN([C@H](C)CO)C(=O)c2cc(NC(=O)c3ccccc3)ccc2O1`, the cytotoxicity call is “inactive”.

On to `COc1ccc2c(c1)c(-c1ccccc1)nn2-c1ccc(C)cc1`, for which the cytotoxicity call is “inactive”.
